Reference: PubChem BioAssay (EPA / NIEHS)
The source made the active and inactive calls. How the source made its calls: active means hit-call score of the fitted dose curve at least 0.9, where 1 is the maximum; inactive means score below 0.9.

test: ATG_RORE_CIS: Attagene CIS-FACTORIAL HepG2 Assay for human RAR-related Orphan Receptor Element (RORE) (AID 2282959); settings: HepG2 Attagene cis-factorial RORE reporter, mRNA; actives raise or lower the signal
Method: ATG_CIS is a cell-based, multiplexed-readout assay that uses HepG2, a human liver cell line, with measurements taken at 24 hours after chemical dosing in a 24-well plate.ATG_RORE_CIS is one of 52 assay component(s) measured or calculated from the ATG_CIS assay. It is designed to make measurements of mRNA induction, a form of inducible reporter, as detected with fluorescence intensity signals by Reverse transcription polymerase chain reaction (RT-PCR) and Capillary electrophoresis technology.Data from the assay component ATG_RORE_CIS was analyzed into 1 assay endpoint. This assay endpoint, ATG_RORE_CIS, was analyzed with bidirectional fitting relative to DMSO as the negative control and baseline of activity. Using a type of inducible reporter, measures of mRNA for gain or loss-of-signal activity can be used to understand the reporter gene at the transcription factor-level as they relate to the gene RORA and RORB and RORC. Furthermore, this assay endpoint can be referred to as a primary readout, because this assay has produced multiple assay endpoints where this one serves a reporter gene function. To generalize the intended target to other relatable targets, this assay endpoint is annotated to the nuclear receptor intended target family, where the subfamily is orphan.
Human liver HepG2 cells are transiently transfected with multiple reporter transcription units (MRTUs) in 6-well plates using FuGene 6 reagent (Roche; 3 ml FuGene/1 mg DNA). The MRTU constructs are regulated by a cis-regulating element (promoter). […] A major difference between the CIS and TRANS system is that in CIS activities of endogenous TFs are measured, whereas the TRANS assay evaluates changes in activities of exogenous, chimeric NR-Gal4 proteins. […] At the end of 24 hour incubation, total RNA was isolated using TriZol reagent (Invitrogen). The isolated RNA is then reverse-transcribed using oligo(dT) primer and Mo-MLV reverse transcriptase (Invitrogen) with DNAse I (Ambion) treatment for 30 min. The one-tenth of the produced cDNA was amplified by PCR using Taq DNA polymerase (Invitrogen) and two reporter sequence-specific primers. The PCR products were fluorescently labeled by primer extension with 6-arboxyfluorescein (6-FAM) 5'-labeled reporter sequence-specific primer (2 min at 95 C, 20 s at 68 C and 10 min at 72 C) and these products were digested with 5U of HpaI (New England Biolabs) for 2h at 37 C. The fragments were purified using Qiaquick PCR columns (Qiagen), analyzed on an ABI 3130xL genetic analyzer (Applied Biosystems) with peak positions identified by using a set of X-rhodamine (ROX)-labeled MapMarker1000 molecular weight standards (BioVentures). The raw capillary electrophoresis data was processed using Attagraph software (Attagene).

SMILES	AC50	outcome
CC(=O)c1cc2c(cc1C)C(C)(C)C(C)CC2(C)C (stereo not given)	166 µM (active)	
CCOP(=O)(OCC)OCC		inactive
SCc1ccco1		inactive
CCOC(=O)COc1ccc(Cl)cc1Cl		inactive
O=C(O)C(Br)Br		inactive
C=CCc1ccc(OC(=O)Cc2ccccc2)c(OC)c1		inactive
Nc1ccc([N+](=O)[O-])cc1N		inactive
Nc1ccc(Cl)c(Cl)c1		inactive
COCC(=O)N(c1c(C)cccc1C)N1CCOC1=O		inactive
N#CCNCC#N		inactive
O=CNC(N1CCN(C(NC=O)C(Cl)(Cl)Cl)CC1)C(Cl)(Cl)Cl (stereo not given)		inactive
N#CCCCCC#N		inactive
C=COCCCl		inactive
COc1cc(OC)c(OC)cc1C=O		inactive
Nc1ccccc1C(=O)OCCc1ccccc1	20.8 µM (active)	
CCc1cc(C)cc(CC)c1-c1c(OC(=O)C(C)(C)C)n2n(c1=O)CCOCC2		inactive
CCCCCCCCCCCC#N		inactive
CC1(C)[C@H](C(=O)O[C@H](C#N)c2cccc(Oc3ccccc3)c2)[C@@H]1C=C(Br)Br		inactive
[Cl-].[Cl-].[Cl-].[Yb+3]		inactive
CC1OC(C)OC(C)O1 (stereo not given)		inactive

SMILES	AC50	outcome
Nc1cc(Cl)cc(Cl)c1		inactive
CC1(C)C(=O)NC(=O)NC1=O		inactive
CC1CCCC1.[C-]#[O+].[C-]#[O+].[C-]#[O+].[Mn]		inactive
C[C@]12CCC(=O)C(O)=C1CC[C@@H]1[C@@H]2CC[C@]2(C)C(=O)CC[C@@H]12		inactive
CC(C)(C)C(=O)CCl		inactive
O=[N+]([O-])c1cc(C(F)(F)F)c(Cl)c([N+](=O)[O-])c1Cl		inactive
CC(=O)/C=C/c1ccccc1		inactive
CCCCCCC1CCOC1=O (stereo not given)		inactive
CCCCCc1cc(O)cc(O)c1	50.4 µM (active)	
CC(C)[C@@H](C(=O)O[C@@H](C#N)c1cccc(Oc2ccccc2)c1)c1ccc(Cl)cc1		inactive
CSc1nc(N=[N+]=[N-])nc(NC(C)C)n1		inactive
O=[N+]([O-])C=Cc1ccccc1		inactive
c1ccc(Nc2ccc3ccccc3c2)cc1		inactive
CN1C[C@H](C(=O)N[C@]2(C)O[C@@]3(O)[C@@H]4CCCN4C(=O)[C@H](Cc4ccccc4)N3C2=O)C=C2c3cccc4[nH]cc(c34)C[C@H]21		inactive
O=C(CCN1CC1)OCC(CO)(COC(=O)CCN1CC1)COC(=O)CCN1CC1		inactive
C=CCN(CC=C)C(=O)C(Cl)Cl		inactive
Cc1ccc(C)c2ccccc12		inactive
C=Cc1cccc(CCl)c1		inactive
N#Cc1cc(I)c(O)c(I)c1		inactive
CC1CCC(=O)O1 (stereo not given)		inactive
